According to PubChem BioAssay AID372 (MTDP, 2006):
Out of some 100,000 compounds screened, about 770 (0.77%) were called active. The sample as a whole holds a higher share of actives than the screen did. Unmarked numbers belong to inactive results. Rule as the data show it: active = inhibition above about 50%; inactive = the rest.

target: Gag-Pol polyprotein (Human immunodeficiency virus type 1 group M subtype B (isolate HXB2)) (UniProt P04585); test: RNase H inhibition, HIV 1 Gag Pol polyprotein, FRET biochemical assay, screening (AID 372); conditions: HIV-1 RT RNase H, FRET RNA/DNA substrate fluorescence; at 10 µM; hits give high values

Going from `O=c1c(N=Nc2ccc(Br)cc2)c(O)n(-c2ccccc2)c(=O)n1-c1ccccc1` to `O=C(COc1ccccc1Cl)Nc1cccc(NC(=O)c2ccccc2)c1`, the inhibition falls from 17% to 6%.

First: COc1ccccc1C1NC(=S)NC(C)=C1C(C)=O (stereo not drawn)
Second: CC1=C(C(=O)Nc2ccccc2)C(c2cccc(Br)c2)NC(=S)N1 (stereo not drawn)
The inhibition of the first is lower: 5% for the first, 8% for the second.

Going from `Cc1csc(N/N=C/c2c(F)cccc2Cl)n1` to `Cc1cc(C)nc(SCC(=O)N/N=C/c2c(Cl)cccc2Cl)n1`, the inhibition rises from 18% to 20%.

Compared with `Cc1ccc2nc(-c3ccc(NC(=O)CCc4ccccc4)cc3)sc2c1`, `Cc1ccc2nc(-c3ccc(NC(=S)NC(=O)c4ccccc4)cc3)sc2c1` is higher in inhibition: 5% for the first, 6% for the second.

First: O=C(Nc1ccc(Cl)cc1)Nc1ccc(-c2nc3ccccc3s2)cc1
Second: Cc1ccc2nc(-c3ccc(NC(=O)Cc4ccc(Cl)cc4)cc3)sc2c1
The inhibition of the first is lower: 17% for the first, 24% for the second.

First: Cc1ccc2nc(-c3ccc(NC(=S)NC(=O)c4ccccc4Cl)cc3)sc2c1
Second: Cc1cccc(C(=O)NC(=S)Nc2ccc(-c3nc4ccccc4s3)cc2)c1
The inhibition of the first is lower: 8% for the first, 35% for the second.

Going from `O=C(NC(=S)Nc1ccc(-c2nc3ccccc3s2)cc1)c1cccc(F)c1` to `Cc1ccc(C(=O)NC(=S)Nc2ccc(-c3nc4ccccc4s3)cc2)cc1C`, the inhibition rises from 34% to 35%.

First: Cc1ccc2nc(-c3ccc(NC(=O)c4cccc(F)c4)cc3)sc2c1
Second: O=C(NC(=S)Nc1ccc(-c2nc3ccccc3s2)cc1)c1ccc([N+](=O)[O-])cc1
The inhibition of the first is higher: 43% for the first, 38% for the second.

Compared with `O=C(Nc1ccc(Cl)cc1)C1CC(=O)N(c2cccc([N+](=O)[O-])c2)C1` (stereo not drawn), `NC(=O)c1ccccc1NC(=O)c1cccc([N+](=O)[O-])c1` is higher in inhibition: 4% for the first, 7% for the second.

Going from `COc1cc(OC)c(/C=C2\C(=O)NC(=S)N(c3ccc(C)cc3)C2=O)cc1Br` to `CCOC(=O)COc1ccc(/C=C2\C(=O)NC(=S)N(c3ccc(OCC)cc3)C2=O)cc1OC`, the inhibition rises from 4% to 9%.

Compared with `Cc1ccc(N=C(NO)C(=Nc2ccc(C)c(C)c2)NO)cc1C`, `COc1cc(/C=C2/C(=O)NN(c3ccc(C)c(C)c3)C2=O)ccc1O` is higher in inhibition: 23% for the first, 25% for the second.

First: COc1cc(C=C2C(=O)c3ccccc3C2=O)ccc1OCc1ccc(F)cc1
Second: COc1cc(/C=C2/C(=O)NN(c3ccc(Cl)cc3)C2=O)ccc1O
The inhibition of the first is lower: 7% for the first, 23% for the second.

First: COc1cc(C2NC(=O)NC(C)=C2C(=O)OCc2ccc3c(c2)OCO3)cc(OC)c1OC (stereo not drawn)
Second: COc1cc(C(=O)N/N=C/c2ccc(OC)c(OC)c2C(=O)O)cc(OC)c1OC
The inhibition of the first is higher: 9% for the first, 0% for the second.

First: COc1ccc2c(c1)CC/C(=C\c1ccc([N+](=O)[O-])cc1)C2=O
Second: COc1ccc(C(=O)OCC(=O)c2ccc([N+](=O)[O-])cc2)cc1OC
The inhibition of the first is lower: 4% for the first, 7% for the second.

`O=S(=O)(Nc1nc2ccccc2s1)c1cccc2cccnc12` and `Cc1ccccc1OCC(=O)Nc1ccc2nn(-c3ccccc3)nc2c1` are the same in inhibition: 8% for the first, 8% for the second.

`Cc1cc(NC(=O)CSc2nnc3c4ccccc4n(C)c3n2)no1` and `O=C(CSc1nc2ccccc2[nH]1)Nc1cc(Cl)ccc1Cl` are the same in inhibition: 4% for the first, 4% for the second.

Going from `Oc1c(Br)cc(/C=N/Nc2nnc3c(n2)[nH]c2ccccc23)c(O)c1Br` to `Oc1c(Br)cc(Br)cc1/C=N/Nc1nnc2c(n1)[nH]c1ccccc12`, the inhibition falls from 12% to 2%.

First: O=C(CNC(=O)c1ccccc1)OCC(=O)c1ccc(Cl)cc1
Second: O=C(Nc1cc(NC(=O)c2cc(Cl)ccc2Cl)ccc1Cl)c1ccccc1
The inhibition of the first is lower: 3% for the first, 20% for the second.

First: Cc1ccc(N2NC(=O)/C(=C/c3cc(I)cc(I)c3O)C2=O)cc1
Second: Cc1ccc(N2NC(=O)/C(=C/c3ccc(O)c([N+](=O)[O-])c3)C2=O)cc1
The inhibition of the first is lower: 0% for the first, 8% for the second.

Going from `Cc1ccc(N2C(=O)NC(=O)/C(=C/c3ccc(O)c(O)c3)C2=O)cc1` to `O=C1NN(c2ccc(Cl)c(Cl)c2)C(=O)/C1=C/c1ccc(O)c(O)c1`, the inhibition rises from 33% to 49%.

Going from `O=C1NN(c2ccc(I)cc2)C(=O)/C1=C\c1ccc(F)cc1` to `CCOc1cc(/C=C2/C(=O)NN(c3ccc(I)cc3)C2=O)ccc1O`, the inhibition rises from 0% to 11%.

Compared with `Cc1ccc(N2NC(=O)/C(=C/c3ccc(O)cc3)C2=O)cc1C`, `CCOC(=O)c1ccc(N2NC(=O)/C(=C/c3ccccc3O)C2=O)cc1` is higher in inhibition: 13% for the first, 14% for the second.

Compared with `CCCOC(=O)C1=C(C)NC2=C(C(=O)CCC2)C1c1cccc(O)c1` (stereo not drawn), `CCOC(=O)C1=C(C)NC2=C(C(=O)CC(C)(C)C2)C1c1cccc(O)c1` (stereo not drawn) is lower in inhibition: 2% for the first, 0% for the second.

Going from `N#CC1=C(SCC(=O)Nc2ccccc2)NC(=O)CC1c1ccco1` (stereo not drawn) to `O=C(/C=C/c1cc(Br)cs1)Nc1ccccc1`, the inhibition rises from 7% to 11%.

First: COc1ccc2oc(C)c(C(O)c3ccccc3)c2c1 (stereo not drawn)
Second: COc1cc(/C=N\NC(=O)CSc2nc3ccccc3o2)ccc1O
The inhibition of the first is lower: 0% for the first, 25% for the second.

Going from `CCOc1ccc(N2C(=O)CSC2=S)cc1` to `COc1ccc(C2CC(=O)N(CCCN(C)C)C2)cc1` (stereo not drawn), the inhibition rises from 0% to 2%.

First: COc1cccc(OCCCN2CCCC2)c1
Second: COc1ccc(-n2nc3ccc(NC(=O)COc4ccccc4Cl)cc3n2)cc1
The inhibition of the first is lower: 13% for the first, 32% for the second.

Going from `O=C(Cc1ccccc1)Nc1ccc2nn(-c3ccc(Cl)cc3)nc2c1` to `O=C(Cc1ccc(Cl)cc1)Nc1ccc2nn(-c3ccc(F)cc3)nc2c1`, the inhibition rises from 37% to 41%.

Compared with `O=C(COc1ccccc1Cl)Nc1cccc(NC(=O)c2cccc(Cl)c2)c1`, `O=C(N/N=C/c1ccccc1Cl)c1cccc(Cl)c1` is lower in inhibition: 38% for the first, 8% for the second.

First: O=C(COc1ccccc1)Nc1cc(C(F)(F)F)cc(C(F)(F)F)c1
Second: CCOC(=O)c1c(NC(=O)Cc2cccs2)sc(C(=O)Nc2cc(C(F)(F)F)ccc2Cl)c1C
The inhibition of the first is lower: 0% for the first, 16% for the second.

Compared with `C#CCSc1nc(C)cc(C)c1C#N`, `Cc1nnc(C)n1/N=C/c1ccc(Cl)cc1` is lower in inhibition: 13% for the first, 2% for the second.

Going from `Cc1csc(NC(=O)C2CC3CCC2C3)n1` (stereo not drawn) to `Cn1c(SC/C=C/c2ccccc2)nc2sc3c(c2c1=O)CCC3`, the inhibition falls from 4% to 2%.

First: COc1ccc(N(CC(=O)Nc2cccc(OC)c2)S(=O)(=O)c2ccc(C)cc2)cc1
Second: COc1ccc(CSCC(=O)N/N=C/c2ccccc2O)cc1
The inhibition of the first is higher: 16% for the first, 14% for the second.

Going from `CC(C(=O)O)n1c(O)c(/C=C2/C=Nc3ccccc32)sc1=S` (stereo not drawn) to `Cc1ccccc1/C=N/NC(=O)c1cc(O)cc(O)c1`, the inhibition falls from 4% to 2%.

Going from `O=C(N/N=C/c1ccc(Cl)cc1Cl)c1cc(O)cc(O)c1` to `O=C(N/N=C/c1ccc(Cl)cc1Cl)c1cc(Br)ccc1O`, the inhibition falls from 6% to 0%.

First: C[n+]1ccc(C(=O)N/N=C/c2ccc(Cl)cc2Cl)cc1
Second: O=C(N/N=C/c1ccc(Cl)cc1Cl)c1ccccc1Cl
The inhibition of the first is lower: 0% for the first, 5% for the second.

Going from `O=C(N/N=C/c1c[nH]c2ccccc12)c1cc(O)cc(O)c1` to `O=C(N/N=C/c1cccc(O)c1O)c1ccccc1`, the inhibition rises from 8% to 31%.

`O=C(N/N=C/c1ccccc1Cl)c1ccc(C(=O)N/N=C/c2ccccc2Cl)cc1` and `O=C(N/N=C/c1cccc(Cl)c1Cl)c1ccc(O)cc1` are the same in inhibition: 0% for the first, 0% for the second.

Compared with `Cc1cc(C)c(S(=O)(=O)N2CCCC2=O)c(C)c1`, `NC1=NC(=O)/C(=C/c2cccc(OS(=O)(=O)c3cccc([N+](=O)[O-])c3)c2)S1` is higher in inhibition: 0% for the first, 3% for the second.

Going from `O=C(N/N=C/c1cccc(Cl)c1Cl)c1ccc(Cl)c(Cl)c1` to `O=C(N/N=C/c1cccc(O)c1O)c1ccc(O)cc1`, the inhibition rises from 5% to 32%.

`Oc1c(Cl)cc(Cl)cc1C=Nc1ccc(-c2nc3ccccc3[nH]2)cc1` was tested, and the inhibition was 0%.

`Cc1ccc2nc(-c3ccc(NC(=O)Cc4ccccc4)cc3)sc2c1` was tested, and the inhibition was 52% (active).
With `Cc1ccc2nc(-c3ccc(NC(=S)NC(=O)c4cccc(F)c4)cc3)sc2c1` the inhibition was 56% (active).
`Cc1ccc2nc(-c3ccc(NC(=S)NC(=O)c4ccccc4F)cc3)sc2c1` was tested, and the inhibition was 52% (active).
`Cc1cccc(NC(=O)Nc2ccc(-c3nc4ccccc4s3)cc2)c1` was tested, and the inhibition was 50% (active).
For `Cc1ccc(N2NC(=O)/C(=C/c3ccc(O)c(O)c3)C2=O)cc1`, the inhibition was 51% (active).
In the case of `Cc1ccc(N2NC(=O)/C(=C/c3ccc(O)c(O)c3)C2=O)cc1C`, the inhibition is reported as 52% (active).
For `CCOC(=O)c1ccc(N2NC(=O)/C(=C/c3cc(I)cc(I)c3O)C2=O)cc1`, the inhibition was 57% (active).
`O=C1NN(c2ccc(Cl)cc2)C(=O)/C1=C\c1ccc(O)c(O)c1` was tested, and the inhibition was 57% (active).
With `O=C(Cc1ccc(Cl)cc1)Nc1ccc2nn(-c3ccc(Cl)cc3)nc2c1` the inhibition was 51% (active).
In the case of `O=C(COc1ccccc1Cl)Nc1cccc(S(=O)(=O)c2cccc(NC(=O)COc3ccccc3Cl)c2)c1`, the inhibition is reported as 54% (active).
In the case of `O=C(COc1ccccc1Cl)Nc1ccc2nn(-c3ccccc3)nc2c1`, the inhibition is reported as 53% (active).
With `O=C(N/N=C/c1ccc(O)c(O)c1O)c1ccc(Cl)cc1Cl` the inhibition was 61% (active).
In the case of `O=C(N/N=C/c1coc2ccccc2c1=O)c1cc(O)cc(O)c1`, the inhibition is reported as 55% (active).
With `O=C(N/N=C/c1ccc(Cl)cc1Cl)c1ccc(O)c(O)c1` the inhibition was 57% (active).
In the case of `O=C(N/N=C/c1cccc(Cl)c1Cl)c1ccc(O)c(O)c1`, the inhibition is reported as 56% (active).
In the case of `O=C(N/N=C/c1cccc(O)c1O)c1cc(O)cc(O)c1`, the inhibition is reported as 86% (active).
With `COc1ccc(CSCC(=O)N/N=C/c2c(Cl)cccc2Cl)cc1` the inhibition was 60% (active).
